Records with an inconclusive call do not appear. Where a call stands in place of a potency, no number is given. The source made the active and inactive calls. Unless noted, calls come from the whole dose curve.
Columns and labels:
[1] = Nuclear factor erythroid 2-related factor 2/antioxidant responsive element (Nrf2/ARE) small molecule agonists: qHTS cell viability counter screen in human keratinocytes (AID 1919968; active = well fitted curve in the direction sought with a large enough effect in the repeat runs; an effect the other way counts as inactive or inconclusive; note: nearly all actives have a fitted effect of over 55% in size)
How it was run: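 Stably transfected HaCaT (KeratinoSens), 1,500/well. Test agents in DMSO were applied for 23 h, 37 C/5% CO2. CellTiter-Fluor was incubated 1 h before the fluorescence read.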

[2] = Nuclear factor erythroid 2-related factor 2/antioxidant responsive element (Nrf2/ARE) small molecule agonists: luciferase reporter gene qHTS assay in human keratinocytes (AID 1919969); note: nearly all actives have a fitted effect of over 35% in size
[3] = biological target: Gonadotropin-releasing hormone receptor (Homo sapiens) (UniProt P30968); experiment: Human gonadotropin-releasing hormone receptor (GnRHR) small molecule agonists, calcium flux assay in GnRHR-HEK293 cells (AID 1920063); note: nearly all actives have a fitted effect of over 35% in size
How it was run: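 Stable human GnRHR HEK293 line. 18 h plating, then calcium dye for 1 h at 37 C. Agonist-mode compound addition from DMSO stocks; fluorescence monitored 3 min.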

[4] = biological target: KiSS-1 receptor (Homo sapiens) (UniProt Q969F8); experiment: Human kisspeptin (KISS1R) small molecule agonists, calcium flux assay in KISS1R-HEK293 cells (AID 1920064; active = well fitted curve in the direction sought with a large enough effect in the repeat runs; an effect the other way counts as inactive or inconclusive)
How it was run: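 After overnight (18 h) culture at 37 C/5% CO2, human KISS1R-HEK293 cells received calcium dye for 1 h, then test compound; emission at 540 nm (excitation 480 nm) was tracked for 3 min.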

[5] = G protein-coupled receptor (GPCR) small molecule agonists, calcium flux assay: HEK293 wild type cell line counter screen (AID 1920065)
How it was run: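 Following 18 h incubation at 37 C/5% CO2, plates got calcium dye for 1 h; compounds, ATP or DMSO were then pinned in and fluorescence followed kinetically (480/540 nm).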

[6] = p53 small molecule agonists, cell-based qHTS assay with human liver microsomes (AID 1963577)
How it was run: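 p53RE-bla reporter cells were pre-incubated 5 h at 37 C, then treated with compounds plus human liver microsomes (0.5 mg/mL final) and NADPH (0.5 mg/mL final) for 16 h at 37 C. Beta-lactamase activity was read by LiveBLAzer fluorescence after 2 h at room temperature.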

[7] = p53 small molecule agonists, cell-based qHTS assay with rat liver microsomes (AID 1963578)
How it was run: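 p53RE-bla cells were exposed to compounds together with rat liver microsomes (0.5 mg/mL final) and NADPH (0.5 mg/mL final) for 16 h at 37 C, then read by LiveBLAzer beta-lactamase fluorescence after 2 h at room temperature.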

[8] = p53 small molecule agonists, cell-based qHTS assay with human liver microsomes: qHTS cell viability counter screen (AID 1963579); note: nearly all actives have a fitted effect of over 45% in size; note: potency is the fitted concentration of half-maximal effect
How it was run: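 p53RE-bla cells (4,000/well) were pre-incubated 5 h at 37 C, then given compounds in DMSO plus human liver microsomes (0.5 mg/mL final) and NADPH (0.5 mg/mL final) for 16 h at 37 C. Viability was read by CellTiter-Glo luminescence.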

[9] = p53 small molecule agonists, cell-based qHTS assay with rat liver microsomes: qHTS cell viability counter screen (AID 1963580); note: nearly all actives have a fitted effect of over 45% in size
How it was run: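 Luminescent ATP readout (CellTiter-Glo, 30 min at room temperature) reports viability of p53RE-bla HCT-116 cells after 16 h at 37 C with test compounds under metabolic activation by rat liver microsomes and NADPH at 0.5 mg/mL final each.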

[10] = p53 small molecule agonists, cell-based qHTS assay: qHTS cell viability counter screen (AID 1963581); note: nearly all actives have a fitted effect of over 45% in size
How it was run: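 qHTS counter screen: 16 h compound exposure at 37 C of p53RE-bla HCT-116 cells (4,000 per well, seeded 5 h prior), cell viability by ATP luminescence.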

[11] = p53 small molecule agonists, cell-based qHTS assay (AID 1963582; active = well fitted activation curve with a large enough effect in the signal ratio in the repeat runs, not every such curve was filed as active; the % refers to the signal ratio)
How it was run: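 Measured: fluorescence from cleaved LiveBLAzer substrate. System: p53RE-bla cells, 16 h compound treatment at 37 C, 2 h substrate step at room temperature.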

[12] = biological target: Muscarinic acetylcholine receptor M1 (Homo sapiens) (UniProt P11229); experiment: Cholinergic receptor muscarinic 1 (CHRM1) small molecule antagonists, cell-based qHTS assay (AID 1963588); note: nearly all actives have a fitted effect of over 40% in size
How it was run: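 Compounds were tested at 15 concentrations in three independent runs. Dye-loaded CHRM1-CHO cells were exposed 5 min at room temperature before stimulation by acetylcholine added at 50nM. Intracellular calcium was read kinetically on FDSS for 3 min.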

[13] = biological target: Muscarinic acetylcholine receptor M1 (Homo sapiens) (UniProt P11229); experiment: Cholinergic receptor muscarinic 1 (CHRM1) small molecule agonists, cell-based qHTS assay (AID 1963589); note: nearly all actives have a fitted effect of over 35% in size
How it was run: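 Kinetic fluorescence (1 s intervals) of calcium-sensitive dye in human M1 CHO cells after compound addition; cells pre-incubated 18 h at 37 C/5% CO2 and dye-loaded 1 h.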

[14] = cAMP Responsive Elements (CRE) small molecule agonists, cell-based qHTS assay (AID 1963590)
How it was run: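 Test agents in DMSO were incubated 3 h at 37 C/5% CO2 with CRE-bla HEK 293T cells seeded 18 h earlier; LiveBLAzer B/G FRET substrate was added and read after 2 h at room temperature.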

[15] = cAMP Responsive Elements (CRE) small molecule antagonists, cell-based qHTS assay (AID 1963591; active = well fitted inhibition curve with a large enough effect in the signal ratio in the repeat runs, not every such curve was filed as active; the % refers to the signal ratio)
How it was run: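 Reporter line CRE-bla HEK 293T in dialyzed-FBS DMEM; cells preincubated 18 h, treated 3 h with compound plus NKH477 (0.25 uM final); LiveBLAzer FRET, 2 h RT.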

[16] = biological target: Beta-2 adrenergic receptor (Homo sapiens) (UniProt P07550); experiment: Adrenergic beta2 receptor (ADRB2) small molecule antagonists, cell-based qHTS assay (AID 1963592); note: series mostly up to about 92 µM; nearly all actives have a fitted effect of over 50% in size
How it was run: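 Assay format: CHO-ADRB2 cells, 18-20hr seeding at 37C/5% CO2, then compound plus 1nM isoproterenol agonist mix for 0.5hr RT. Homogeneous time-resolved fluorescence cAMP detection after 1hr, expressed as 665/615 nm ratio.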

[17] = biological target: Beta-2 adrenergic receptor (Homo sapiens) (UniProt P07550); experiment: Adrenergic beta2 receptor (ADRB2) small molecule agonists, cell-based qHTS assay (AID 1963593);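 note: CHO cells stably overexpressing human ADRB2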
How it was run: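 CHO cells stably over-expressing ADRB2 were plated overnight at 37C, then dosed with compounds plus a stimulation mix containing 100uM IBMX and 25uM Ro-20-1724 for 0.5hr at room temperature. cAMP was measured by HTRF competition, 1hr.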

[18] = biological target: D(2) dopamine receptor (Homo sapiens) (UniProt P14416); experiment: Dopamine D2 receptor (DRD2) small molecule agonists, cell-based qHTS assay (AID 1963594); note: nearly all actives have a fitted effect of over 35% in size
How it was run: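 HEK293 cells stably expressing DRD2 were cultured 24 h at 37 C, then given Ro20-1724 (0.1 mM final) and compounds for 10 min at room temperature. NKH477 (200nM) was then added for 30 min. cAMP was read by HTRF.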

[19] = biological target: D(2) dopamine receptor (Homo sapiens) (UniProt P14416); experiment: Dopamine D2 receptor (DRD2) small molecule antagonists, cell-based qHTS assay (AID 1963595; active = well fitted inhibition curve with a large enough effect in the signal ratio in the repeat runs, with a control signal flat; the % refers to the signal ratio)
How it was run: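 Cells were plated and grown for 24 h at 37 °C. Ro20-1724 (0.1 mM final) went in first, then compound for 10 min. NKH477 (200 nM) with quinpirole (12 nM) followed for 30 min at RT, then HTRF detection reagents for 1 h.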

[20] = biological target: 5-hydroxytryptamine receptor 2A (Homo sapiens) (UniProt P28223); experiment: 5-hydroxytryptamine receptor 2A (HTR2A) small molecule antagonists, cell-based qHTS assay (AID 1963586); note: nearly all actives have a fitted effect of over 45% in size
How it was run: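 CHO cells stably expressing human HTR2A were plated for 18 h at 37 C, then loaded with calcium dye for 1 h. Compounds were preincubated 5 min at room temperature before DOI (4 nM solution) was added. Kinetic fluorescence was read for 3 min.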

Chain of Muscarinic acetylcholine receptor M1 (Homo sapiens) (P11229 whole entry, looked up): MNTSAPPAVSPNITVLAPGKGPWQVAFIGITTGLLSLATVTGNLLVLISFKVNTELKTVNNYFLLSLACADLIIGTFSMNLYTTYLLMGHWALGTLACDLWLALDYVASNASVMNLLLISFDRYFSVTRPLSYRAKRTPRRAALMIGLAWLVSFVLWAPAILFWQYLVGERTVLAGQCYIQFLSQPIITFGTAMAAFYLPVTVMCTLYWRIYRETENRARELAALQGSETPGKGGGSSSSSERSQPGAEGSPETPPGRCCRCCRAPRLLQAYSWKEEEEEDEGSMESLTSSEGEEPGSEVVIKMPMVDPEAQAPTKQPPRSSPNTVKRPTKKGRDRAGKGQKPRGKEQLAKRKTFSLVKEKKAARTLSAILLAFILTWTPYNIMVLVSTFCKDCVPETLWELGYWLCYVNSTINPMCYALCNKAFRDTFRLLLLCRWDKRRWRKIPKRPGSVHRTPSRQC
Chain of D(2) dopamine receptor (Homo sapiens) (P14416 whole entry, looked up): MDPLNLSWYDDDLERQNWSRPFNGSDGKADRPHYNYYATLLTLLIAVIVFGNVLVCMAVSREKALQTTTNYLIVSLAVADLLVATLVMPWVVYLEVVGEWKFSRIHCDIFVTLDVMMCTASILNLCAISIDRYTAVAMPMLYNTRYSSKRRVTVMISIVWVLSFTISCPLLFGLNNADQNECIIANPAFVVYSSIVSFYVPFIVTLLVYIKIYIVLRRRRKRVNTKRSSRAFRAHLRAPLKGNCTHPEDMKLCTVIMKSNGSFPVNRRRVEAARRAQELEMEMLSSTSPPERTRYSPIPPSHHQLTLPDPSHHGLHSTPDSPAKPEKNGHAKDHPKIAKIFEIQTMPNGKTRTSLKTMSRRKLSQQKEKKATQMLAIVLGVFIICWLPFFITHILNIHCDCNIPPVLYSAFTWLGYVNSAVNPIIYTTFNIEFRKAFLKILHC
Chain of Gonadotropin-releasing hormone receptor (Homo sapiens) (P30968 whole entry, looked up): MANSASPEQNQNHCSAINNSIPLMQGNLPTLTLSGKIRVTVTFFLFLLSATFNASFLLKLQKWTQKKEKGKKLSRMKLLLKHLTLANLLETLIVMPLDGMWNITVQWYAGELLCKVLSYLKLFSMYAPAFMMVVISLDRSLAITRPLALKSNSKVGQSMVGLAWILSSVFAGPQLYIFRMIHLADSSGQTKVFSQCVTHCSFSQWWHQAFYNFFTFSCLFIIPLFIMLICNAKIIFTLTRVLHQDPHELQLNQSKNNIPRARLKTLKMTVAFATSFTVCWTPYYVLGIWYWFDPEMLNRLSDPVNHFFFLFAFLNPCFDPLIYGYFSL
Chain of 5-hydroxytryptamine receptor 2A (Homo sapiens) (P28223 whole entry, looked up): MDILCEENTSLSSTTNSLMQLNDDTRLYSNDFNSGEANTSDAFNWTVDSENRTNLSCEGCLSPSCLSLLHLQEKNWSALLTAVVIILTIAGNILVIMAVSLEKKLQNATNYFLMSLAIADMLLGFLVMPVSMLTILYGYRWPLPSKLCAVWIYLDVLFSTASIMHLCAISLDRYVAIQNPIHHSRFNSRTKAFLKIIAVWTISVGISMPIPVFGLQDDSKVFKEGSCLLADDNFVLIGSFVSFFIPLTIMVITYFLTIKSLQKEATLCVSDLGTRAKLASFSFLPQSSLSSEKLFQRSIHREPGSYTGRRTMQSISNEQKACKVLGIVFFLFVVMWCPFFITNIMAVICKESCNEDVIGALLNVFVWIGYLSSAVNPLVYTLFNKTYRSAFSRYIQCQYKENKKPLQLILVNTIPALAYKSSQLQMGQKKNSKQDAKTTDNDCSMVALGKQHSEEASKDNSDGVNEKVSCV
Chain of Beta-2 adrenergic receptor (Homo sapiens) (P07550 whole entry, looked up): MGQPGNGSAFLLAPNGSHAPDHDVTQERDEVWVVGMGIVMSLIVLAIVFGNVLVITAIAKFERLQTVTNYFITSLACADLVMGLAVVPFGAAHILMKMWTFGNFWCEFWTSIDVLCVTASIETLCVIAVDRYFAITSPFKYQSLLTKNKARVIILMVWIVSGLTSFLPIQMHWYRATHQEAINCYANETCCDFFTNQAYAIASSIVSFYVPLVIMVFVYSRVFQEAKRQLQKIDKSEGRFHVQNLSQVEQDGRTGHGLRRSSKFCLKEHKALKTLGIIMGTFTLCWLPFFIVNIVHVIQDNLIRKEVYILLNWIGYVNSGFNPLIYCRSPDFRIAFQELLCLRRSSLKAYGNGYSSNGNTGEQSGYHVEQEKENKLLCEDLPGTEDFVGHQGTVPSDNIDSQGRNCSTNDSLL
Chain of KiSS-1 receptor (Homo sapiens) (Q969F8 whole entry, looked up): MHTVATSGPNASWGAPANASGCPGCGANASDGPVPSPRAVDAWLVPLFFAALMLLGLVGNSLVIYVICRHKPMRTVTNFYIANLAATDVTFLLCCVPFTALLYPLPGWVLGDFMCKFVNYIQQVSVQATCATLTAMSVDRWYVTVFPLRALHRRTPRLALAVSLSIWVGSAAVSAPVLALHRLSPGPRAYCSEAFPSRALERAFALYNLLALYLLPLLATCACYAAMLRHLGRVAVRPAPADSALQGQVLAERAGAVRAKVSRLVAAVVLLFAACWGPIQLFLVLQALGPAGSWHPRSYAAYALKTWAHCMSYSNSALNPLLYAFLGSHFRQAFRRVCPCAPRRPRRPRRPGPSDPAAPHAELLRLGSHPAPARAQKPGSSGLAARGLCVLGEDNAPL

Row | Structure (SMILES) | Potency [1] | Potency [2] | Potency [3] | Potency [4] | Potency [5] | Potency [6] | Potency [7] | Potency [8] | Potency [9] | Potency [10] | Potency [11] | Potency [12] | Potency [13] | Potency [14] | Potency [15] | Potency [16] | Potency [17] | Potency [18] | Potency [19] | Potency [20]
1 | O=S(=O)(O)c1cccc(S(=O)(=O)O)c1 | inactive | inactive | inactive | inactive | inactive | inactive | inactive | inactive | inactive | inactive | inactive | inactive | inactive | inactive | inactive | inactive | inactive | inactive | inactive | 
2 | O=S(=O)(O)CCCN1CCOCC1 | inactive | inactive | inactive | inactive | inactive | inactive | inactive | inactive | inactive | inactive | inactive | inactive | inactive | inactive | inactive | inactive | inactive | inactive | inactive | inactive
3 | O=S(=O)(O)c1ccc2cc(O)c(S(=O)(=O)O)cc2c1 | inactive | inactive | inactive | inactive | inactive | inactive | inactive | inactive | inactive | inactive | inactive | inactive | inactive | inactive | inactive | inactive | inactive | inactive | inactive | inactive
4 | Cc1ccc(O)c([N+](=O)[O-])c1 | inactive | inactive | inactive | inactive | inactive | inactive | inactive | inactive | inactive | inactive | inactive | inactive | inactive | inactive | inactive | inactive | inactive | inactive | inactive | inactive
5 | CCC(C)CO (centres undefined) | inactive | inactive | inactive | inactive | inactive | inactive | inactive | inactive | inactive | inactive | inactive | inactive | inactive | inactive | inactive | inactive | inactive | inactive | inactive | inactive
6 | COC(=O)c1cc(S(N)(=O)=O)ccc1OC | inactive | inactive | inactive | inactive | inactive | inactive | inactive | inactive | inactive | inactive | inactive | inactive | inactive | inactive | inactive | inactive |  | inactive |  | inactive
7 | NS(=O)(=O)c1cc2c(cc1Cl)NC(C1CC3C=CC1C3)NS2(=O)=O (centres undefined) | inactive | inactive | inactive | inactive | inactive | inactive | inactive | 3.97 µM (active) | inactive | inactive | inactive |  | inactive |  | inactive | inactive |  | inactive | inactive | inactive

Source: PubChem BioAssay (Tox21)
